Shown are actives, neighbours in structure and some others; about 3% of the full set was active somewhere.
Tau fibril ThT: tau fibrillization inhibition (ThT binding); P10636; recombinant tau K18 P301L, heparin-induced fibrillization, ThT fluorescence; Potency, µM (titrated, usually from 57.4 µM), usual class: inhibitors; 2.1% of 270,000 active; note: nearly all actives have a fitted effect of over 55% in size
Target sequence (P10636 561-689 P618L limits assumed): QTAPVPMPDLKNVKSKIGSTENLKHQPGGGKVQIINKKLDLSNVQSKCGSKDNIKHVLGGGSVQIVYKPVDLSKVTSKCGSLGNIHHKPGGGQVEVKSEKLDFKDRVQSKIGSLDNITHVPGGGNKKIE
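Heparin-induced (20 uM) aggregation of recombinant human K18 P301L tau, 15 uM unlabeled with 0.24 uM labeled, pH 7 acetate buffer, 6 hr at 37 C with compound. Fibrils quantified by 30 uM ThT fluorescence after 1 hr ambient incubation.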
Tau fluor cs: counter-screen for tau fibril formation inhibitors; tau K18 P301L Alexa594 fluorescence, heparin fibrillization; Potency, µM (titrated, usually from 57.7 µM); 0.93% of 280,000 active; note: nearly all actives have a fitted effect of over 55% in size
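Human tau K18 P301L (15 uM unlabeled, 0.24 uM Alexa 594-labeled) in 100 mM sodium acetate pH 7 with 20 uM heparin, 6 hr at 37 C. ThT 30 uM added, 1 hr ambient; Alexa 594 FP and total fluorescence read at 555/632 nm.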
Tau fibril FP: blocks human tau fibril formation measured by polarization. K18 P301L tau heparin fibrillization, Alexa594 FP, 6 h. Potency, µM (highest dose often 57.7 µM), usual class: inhibitors. 0.39% of 280,000 active. AID 1468; note: nearly all actives have a fitted effect of over 55% in size
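Quantitative HTS format: compounds meet 15 uM recombinant K18 P301L tau and Alexa 594-tau tracer in 100 mM sodium acetate pH 7; 20 uM heparin triggers fibrillization at 37 C over 6 hr; FP gives the signal.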
TexasRed fluor: counter-screen for TRb-SRC2 inhibitors: fluorescence interference | TRb/SRC2 Texas Red total fluorescence interference | Potency, µM (titrated, usually from 106 µM) | 0.29% of 280,000 active; active = well fitted curve in either direction with a large enough effect; inconclusive = small, poorly fitted or top-dose-only effect
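Human TRb ligand-binding domain at 0.6 uM with 20 nM Texas Red SRC2 peptide in Tris buffer containing 1 uM T3 and 5% DMSO, incubated with compound 5 h at ambient temperature. Total fluorescence (555/632 nm) calculated as parallel + 2 × perpendicular.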
TRb-SRC2 inh: inhibitors of human thyroid hormone receptor beta-SRC2 interaction | 0.065% of 280,000 active | P10828 | Potency, µM (titrated, usually from 106 µM), most hits filed as inhibitors | TRbeta-SRC2 peptide binding, fluorescence polarization; receptor liganded with 1 µM T3; note: nearly all actives have a fitted effect of over 50% in size
Target sequence (P10828 whole entry, looked up): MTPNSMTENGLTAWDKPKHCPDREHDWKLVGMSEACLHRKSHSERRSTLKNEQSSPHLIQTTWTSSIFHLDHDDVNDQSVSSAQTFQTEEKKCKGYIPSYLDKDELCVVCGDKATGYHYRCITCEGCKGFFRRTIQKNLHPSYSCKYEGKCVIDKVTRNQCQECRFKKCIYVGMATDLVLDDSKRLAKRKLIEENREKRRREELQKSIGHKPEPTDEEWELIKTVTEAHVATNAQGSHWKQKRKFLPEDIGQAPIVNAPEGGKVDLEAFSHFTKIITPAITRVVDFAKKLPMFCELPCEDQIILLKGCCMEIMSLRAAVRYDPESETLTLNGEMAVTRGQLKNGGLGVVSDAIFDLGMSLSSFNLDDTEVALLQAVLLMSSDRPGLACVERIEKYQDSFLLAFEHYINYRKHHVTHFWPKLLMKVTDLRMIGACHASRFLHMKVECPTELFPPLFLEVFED
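Polarization signal, normalized between peptide-alone and full complex controls, measured compound effects on T3-liganded human TRb LBD (0.6 uM) binding 20 nM Texas Red SRC2 peptide after 5 hr.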
Each line names hits and unclear results; the compound was inactive in the other large screens; [ ] = remark or other dose. Unless noted, calls come from the whole dose curve; as a rule, active = well fitted curve in the direction sought with a large enough effect; inconclusive = small, poorly fitted or top-dose-only effect, or another doubt; inactive = no such curve, though single readings can be large; an effect the other way counts as inactive or inconclusive.

CC1=C(C(=O)OC(C)C)C2(O)C(=O)c3ccccc3C2(O)N1 (configuration not stated)	Tau fibril ThT 7.1µM, Tau fibril FP inconclusive
CN(C)c1ccc(/C=N/NC(=O)c2ccc3nc[nH]c3c2)cc1	Tau fibril ThT 4.5µM, Tau fluor cs inconclusive
CNC(=O)C1CCC(Cn2c(=O)c3sccc3n(CC(=O)N3CCCC3)c2=O)CC1 (configuration not stated)	none
Cc1cc(C)c(NC(=O)CSc2nc3ccccc3c3nc(-c4ccccc4)nn23)c(C)c1	none
Cc1ccc(-n2ncc(C(=O)NCCCN3CCCCC3)c2C2CCN(C(=O)OC(C)(C)C)CC2)c(C)c1	none
O=C(O)c1ccc(S(=O)(=O)N[C@H](Cc2ccc(C(F)(F)F)cc2)C(=O)O)cc1	none (no result: Tau fibril ThT, Tau fluor cs, Tau fibril FP)
Nc1c(C(=O)N/N=C/c2cccnc2)oc2nc(-c3ccccc3)cc(-c3ccco3)c12	Tau fibril ThT inconclusive
CCc1ccc(NC(=O)c2sc3nc(C)c(Cl)c(C)c3c2N)cc1	Tau fibril ThT inconclusive
c1ccc2c(c1)Cc1ccccc1-2	none (no result: Tau fibril ThT, Tau fluor cs, Tau fibril FP)
CCc1ccc(S(=O)(=O)/N=C2\C=CC(=O)c3ccccc32)cc1	Tau fibril ThT 18µM, Tau fluor cs inconclusive, Tau fibril FP inconclusive
O=C(Nc1cccc(C(F)(F)F)c1)N1CC2CCCN2c2ccccc21 (configuration not stated)	none
COC(=O)C/C=C\[C@@H](C)[C@@H](/C=N\OC[C@@H](O)COCc1ccco1)OC	none
COc1ccc(CNC(=O)c2ccc3c(c2)N(Cc2ccccc2F)C(=O)c2ccccc2S3=O)cc1 (configuration not stated)	none
Cc1noc(/C=C/Nc2ccc(F)cc2F)c1[N+](=O)[O-]	Tau fibril ThT 3.2µM
O=C(N/N=C/c1cccc(OCc2ccccc2)c1)c1cccs1	Tau fibril ThT inconclusive, Tau fluor cs 25µM[quencher], Tau fibril FP inconclusive
CSc1ncc(CN2CCc3c([nH]c4ccccc34)C2c2cccc(O)c2)cn1 (configuration not stated)	Tau fluor cs 16µM[quencher]
CCOC(=O)c1noc2ncnc(N(CCC(=O)OC)c3ccccc3)c12	TexasRed fluor inconclusive
COc1cccc(-c2[nH]c3c(c2-c2c(-n4cccc4)n(C)c(=O)[nH]c2=O)c(=O)[nH]c(=O)n3C)c1	none
Cc1ccc(S(=O)(=O)N(C(=O)c2ccncc2)c2ccc(OC(=O)c3ccncc3)c3ccccc23)c(C)c1	Tau fibril ThT 14µM, Tau fluor cs inconclusive, Tau fibril FP inconclusive
COc1cc(/C=C/c2ccc(O)cc2)cc(OC)c1	Tau fibril ThT inconclusive, Tau fluor cs 15.8µM[quencher]
Cc1ccc(Nc2nnc(-c3ccc(C)c(S(=O)(=O)N4CCN(C)CC4)c3)c3ccccc23)c(C)c1	none
CCc1sc(/C=C(/C#N)C(N)=S)cc1[N+](=O)[O-]	Tau fibril ThT 28µM, Tau fluor cs inconclusive, Tau fibril FP inconclusive
CCOc1cc(CNc2ccc(N(C)C)cc2)cc(Br)c1OCC(=O)NC(C)(C)C	Tau fibril ThT 7.94µM, Tau fluor cs inconclusive, Tau fibril FP 15.8µM, TexasRed fluor 44.7µM[fluorescent], TRb-SRC2 inh 39.8µM
Cc1cc(Br)ccc1-n1[nH]c(C)c(C=Nc2cccc3nsnc23)c1=O	Tau fibril ThT 14µM, Tau fluor cs inconclusive, Tau fibril FP inconclusive, TRb-SRC2 inh inconclusive
Oc1cc2c(cc1C(c1ccc(Br)cc1)N1CCCC1)OCO2 (configuration not stated)	Tau fibril ThT 22µM, Tau fluor cs inconclusive
COc1ccc(NS(=O)(=O)c2ccc3[nH]c4c(c3c2)CCCC4)cc1OC	Tau fibril ThT inconclusive, Tau fluor cs 15.8µM[quencher]
COc1ccc(COC(=O)N/N=C2/C[C@@H](O)[C@@H](O)[C@@H]3[C@@H]4C(=O)N(C[C@@H]5CCCO5)C(=O)[C@H]4CC[C@@H]23)cc1	none
COc1ccc(-c2[nH]c(-c3ccc(C)cc3)nc2SCC(=O)Nc2nccs2)cc1	Tau fibril ThT inconclusive, Tau fluor cs 18µM[quencher], Tau fibril FP inconclusive
N#C/C(=C\c1ccc(N2CCOCC2)o1)c1ccccc1	Tau fibril ThT 14µM, Tau fluor cs inconclusive, Tau fibril FP inconclusive, TexasRed fluor inconclusive
COc1ccccc1N1CSC2=C(C#N)C(c3ccc(SC)cc3)CC(=O)N2C1 (configuration not stated)	Tau fibril ThT 28µM, Tau fibril FP inconclusive
CCCCCCN(C(=O)CCCCCN1C(=O)NC(C2CCCCC2)C(C(=O)OCc2ccccc2)=C1C)C(C(=O)NCCCC)c1ccc(OCC(=O)OC)c(C(=O)OC)c1 (configuration not stated)	none
N#C/C(=C/c1ccc(N2CCCCCC2)o1)c1cccc(F)c1	Tau fibril ThT 14µM, Tau fluor cs inconclusive, Tau fibril FP inconclusive
N#C/C(=C\c1cc([N+](=O)[O-])c(N2CCOCC2)cc1N1CCOCC1)c1nc2ccccc2[nH]1	Tau fibril ThT 16µM, Tau fluor cs inconclusive
COc1ccc(/C=N/c2c(-c3ccco3)nc3ccccn23)cc1OC	Tau fibril ThT 22.4µM, Tau fluor cs 22.4µM[quencher], Tau fibril FP inconclusive
Cc1ccc(NC(=O)Cn2c(=O)c3cc(Cl)ccc3n3nncc23)cc1	none
COC(=O)c1sc(NC(=O)c2ccc(Cn3cc(Cl)cn3)o2)c(C#N)c1C	Tau fibril ThT 25.1µM, Tau fluor cs inconclusive, Tau fibril FP inconclusive
O=[N+]([O-])c1cccc(S(=O)(=O)Nc2nc3ccccc3nc2Nc2cccc(S(=O)(=O)N3CCCCC3)c2)c1	Tau fibril ThT 16µM, Tau fluor cs inconclusive
Oc1cccc(Nc2ccccc2)c1	none (no result: Tau fibril ThT, Tau fluor cs, Tau fibril FP)
CCc1ccc(NC(=O)CN2C(C(=O)OC)=C(c3ccccc3)c3ccccc3S2(=O)=O)cc1	Tau fluor cs inconclusive, Tau fibril FP inconclusive
COc1ccc(OC)c(C2CC(=O)N3CN(c4ccc(C)c(Cl)c4)CSC3=C2C#N)c1 (configuration not stated)	Tau fibril ThT 28µM, Tau fibril FP inconclusive
CCOc1ccc(CNC(=O)Cn2c(=O)c3cccn3c3ccc(F)cc32)cc1	TexasRed fluor inconclusive
CSc1nsc(/C=C/Nc2ccc(Cl)cc2)c1C#N	Tau fibril ThT 16µM, Tau fluor cs inconclusive
N#CC12C(N)=NC3(OCCO3)C1(C#N)C1=C(CCC1)NC2c1ccccc1 (configuration not stated)	Tau fibril ThT inconclusive
COC(=O)[C@@]1(Cc2ccccc2)[C@H]2c3cc(C(=O)N(C)C)n(Cc4c(CO)[nH]cc(C)c4=O)c3C[C@H]2CN1C(=O)c1ccccc1	none
CCCN(CCC)CC(O)CN(c1ccccc1)S(=O)(=O)c1ccc(C)cc1 (configuration not stated)	none
Cn1c(/C(C#N)=C/c2ccc(C(F)(F)F)cc2)nc2ccccc21	Tau fibril ThT inconclusive
N=C1S/C(=C\c2ccc(-c3cccc(Cl)c3)o2)C(=O)N1c1nccs1	Tau fibril ThT 3.55µM
N/N=C(\Cc1cscn1)c1ccc(O)cc1O	Tau fibril ThT inconclusive
CCOc1ccc2oc(=O)cc(CN3CCN(c4ccc(Cl)cc4)CC3)c2c1	none
Oc1ccc(-c2nc(-c3ccccc3)c(-c3ccc(Br)cc3)[nH]2)cc1	Tau fibril ThT 28µM, Tau fluor cs 8.9µM[quencher], Tau fibril FP inconclusive
CN(C(=O)c1nc(-c2cccc(F)c2)n2c1CCCCC2)c1ccccc1F	none
O=[N+]([O-])c1ccc(/C=N/Nc2nc(N3CCCC3)nc(N3CCCC3)n2)o1	Tau fibril ThT 17.8µM
